Compound activity as filed in PubChem.
LmPK inh = LmPK (Leishmania mexicana) enzyme inhibition. Q27686. purified LmPK, Kinase-Glo ATP luminescence, 1 h. Potency, µM (highest dose often 57.5 µM), inactives show at the highest dose activity change, negative = inhibition, most hits filed as inhibitors. 290,000 tested, 0.37% active. AID 1721; further: on the % scale 0 is the no-effect control and ±100 the full control effect
Target sequence (Q27686 whole entry, looked up): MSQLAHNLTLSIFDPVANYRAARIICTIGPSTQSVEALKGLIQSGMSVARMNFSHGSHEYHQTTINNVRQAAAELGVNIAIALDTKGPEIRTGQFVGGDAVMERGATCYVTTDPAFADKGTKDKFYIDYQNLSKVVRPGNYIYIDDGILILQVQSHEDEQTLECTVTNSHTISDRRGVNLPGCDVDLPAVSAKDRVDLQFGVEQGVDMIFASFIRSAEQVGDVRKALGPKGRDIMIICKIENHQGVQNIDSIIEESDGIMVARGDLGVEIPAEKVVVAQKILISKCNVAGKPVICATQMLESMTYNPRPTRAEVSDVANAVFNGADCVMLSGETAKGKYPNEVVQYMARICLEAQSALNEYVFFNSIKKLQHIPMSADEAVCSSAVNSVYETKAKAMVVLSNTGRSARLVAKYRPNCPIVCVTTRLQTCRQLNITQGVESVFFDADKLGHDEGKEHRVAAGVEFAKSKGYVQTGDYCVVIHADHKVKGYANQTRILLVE
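Pyruvate kinase activity monitored as ATP production (luciferase luminescence). Conditions: 0.1 nM enzyme, 0.5 mM PEP, 0.1 mM ADP, 1 h, RT; normalized against uninhibited and no-enzyme wells.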
SARS PLpro yeast = inhibitors of SARS-CoV papain-like protease in yeast; S. cerevisiae expressing SARS-CoV PLpro, growth rescue; Potency, µM (series often up to 32.9 µM), without a hit: at the top dose activity, positive = growth rescue, actives largely listed as activators; 330,000 tested, 0.19% active; AID 485353; calls by dose curve; further: 0% is about no effect; nearly all actives have a fitted effect of over 55% in size
RE007 growth inh = less growth of the S. pombe RE007 Vpr strain; S. pombe RE007 Vpr strain, BacTiter-Glo ATP luminescence, 24 h; Potency, µM (highest dose often 92.2 µM), inactives show at the top dose activity change, negative = less growth, actives largely listed as inhibitors; 360,000 tested, 0.21% active; AID 651644; active means well fitted falling curve with a large enough effect; inconclusive means small, poorly fitted or top-dose-only effect; inactive means no such curve, though single readings can be large or run the other way; further: on the % scale 0 is the no-effect control and ±100 the full control effect; nearly all actives have a fitted effect of over 50% in size
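Fission yeast strain RE007, carrying one chromosomally integrated HIV-1 vpr copy, was seeded at OD 0.01 in PMG+AL medium with 23 nL pinned compound. After 24 h at 30 °C and 99% humidity, viability was read by BacTiter-Glo luminescence.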
NS1 function inh = influenza NS1 inhibition. Potency, µM (titrated, usually from 46.1 µM), for inactives: at the top dose activity, positive = more growth. 270,000 tested, 0.4% active. AID 2326; calls by dose curve; further: actives are rising curves; nearly all actives have a fitted effect of over 50% in size
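OD600 was taken as the measure of yeast growth restored by compound in an NS1-expressing S. cerevisiae strain. Cells had been washed out of glucose medium and diluted 1:100 into galactose -URA medium, pH 6.0.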
Sm TGR inh = blocks Schistosoma mansoni thioredoxin glutathione reductase. Q962Y6. 360,000 tested, 3% active. purified TGR, DTNB reduction, TNB absorbance 405 nm. Potency, µM (top dose mostly 114 µM), without a hit: top-dose activity change, negative = inhibition, actives largely listed as inhibitors; further: on the % scale 0 is the no-effect control and ±100 the full control effect; nearly all actives have a fitted effect of over 60% in size
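First, TGR (20 nM dispensed) and NADPH were mixed with compound. Second, a 15 min room-temperature incubation followed. Third, further NADPH and then DTNB were added to start the reaction. Finally, TNB absorbance was monitored kinetically.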
TbPYK inhibitor = blocks Trypanosoma brucei pyruvate kinase; AID 624173; 410,000 tested, 0.12% active; TbPYK enzyme, Kinase-Glo Plus ATP luminescence, 45 min; Potency, µM (doses to about 76.8 µM), without a hit: at the top dose activity, negative = inhibition, most hits filed as inhibitors; Q57TT1; further: on the % scale 0 is the no-effect control and ±100 the full control effect; nearly all actives have a fitted effect of over 50% in size
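Glycolytic pyruvate kinase of T. brucei was incubated with substrate, test compound and 130 uM ADP for 45 minutes at room temperature. Luminescent Kinase-Glo Plus signal was measured after 10 minutes.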
* hit, by the source's call; ? = inconclusive; nt = no result shown; [ ] = remark or other dose. Only some compounds are listed: those with a hit (about 3.3% of all), similar ones and a draw of the others. Unless noted, the call rests on the fitted dose curve; in most records, active means well fitted curve in the direction sought with a large enough effect; inconclusive means small, poorly fitted or top-dose-only effect, or another doubt; inactive means no such curve, though single readings can be large; an effect the other way counts as inactive or inconclusive. Potency means the concentration at half of the fitted maximal effect.

SMILES	LmPK inh	SARS PLpro yeast	RE007 growth inh	NS1 function inh	Sm TGR inh	TbPYK inhibitor
O=C(NCSc1ccncn1)c1ccccc1	0%	-11%	-16%	-3%	28µM*	1%
CC(C)C(=O)NC1CC(=O)N(c2ccc3c(c2)OCCO3)C1 (configuration not stated)	nt	nt	nt	nt	7%	1%
COc1ccccc1CNC(=O)C(=O)NCC(c1ccco1)S(=O)(=O)c1cccs1 (configuration not stated)	nt	nt	nt	nt	8.9µM*	5%
CCCS(=O)(=O)c1cn2cccc(N)c2c1S(=O)(=O)CCC	-12%	-1%	-14%	7%	22µM*	-11%
O=C(CC1(O)C(=O)Nc2ccccc21)c1ccccc1 (configuration not stated)	6%	-1%	9%	-10%	-10%	0%
Cn1c(COc2ccccc2O)[n+](C)c2ccccc21	-1%	1%	nt	-3%	-17%	-1%
CCOC(=O)C(=O)NCc1ccc(/C=C2/N=C(C)C(C(=O)OCC)=C2O)o1	4%	1%	-5%	5%	32µM*	-4%
COc1ccc(CNC(=O)CS(=O)Cc2nc(-c3ccc(C)cc3)oc2C)cc1 (configuration not stated)	9%	4%	6%	4%	50µM*	3%
N/N=C1/c2ccccc2N[C@H]1OC(=O)Nc1ccccc1	nt	nt	nt	-6%	nt	nt
C/C(=N\NC(=O)c1cc(O)ccc1O)c1cccc(NC(=O)c2ccc(Cl)cc2)c1	1%	-2%	3%	-10%	40µM*	-20%
O=C(NCCc1ccc(Cl)cc1)C1CCN(Cc2cc3ccccc3n2Cc2ccccc2)CC1	nt	nt	nt	nt	1%	1%
Cc1ccc(C2C(C(=O)c3sc(C)nc3C)=C(O)C(=O)N2CCN(C)C)o1 (configuration not stated)	-4%	2%	11%	2%	45µM*	-4%
O=c1c2cnn(-c3ccc(Cl)cc3)c2ncn1Cc1ccc(Cl)cc1Cl	nt	nt	nt	nt	-3%	-2%
CN1C(=O)c2ccccc2Sc2ccc(NC(=O)COc3ccc(Cl)cc3)cc21	nt	nt	nt	nt	7%	7%
Cc1ccc(C2C(C(=O)c3cccs3)=C(O)C(=O)N2CCN2CCOCC2)o1 (configuration not stated)	-5%	-2%	2%	?	20µM*	0%
CCOC(=O)C1CCCN(C(=O)CSc2ccccc2)C1 (configuration not stated)	-4%	-10%	31%	0%	-2%	34%
COc1ccc(N2CCN(C3CCCN(C(=O)c4ccoc4)C3)CC2)cc1 (configuration not stated)	-7%	0%	9%	-8%	-6%	0%
O=C(NCc1ccccc1Cl)c1ccc2c(c1)N(Cc1ccccc1)C(=O)CS2	nt	nt	nt	nt	8%	2%
CC(=O)[C@H]1[C@H]([C@H](O)[C@H](O)CO)O[C@](O)(C(=O)O)C[C@@H]1O	nt	6%	-5%	nt	13µM*	4%
O=C(CCN1CCc2ccccc2C(c2ccccc2)C1)c1ccc2c(c1)OCCO2 (configuration not stated)	-1%	-26%	5.6µM*	-49%	0.56µM*	?
CCC1CC2CC3c4[nH]c5ccc(OC)cc5c4CCN(C2)C13 (configuration not stated)	nt	nt	nt	nt	nt	-11%[157 µM]
Oc1ccc(Cn2c(-c3ccc(O)cc3)nc3ccccc32)cc1	nt	nt	nt	-2%	nt	nt
CN1C(=O)/C(=C/c2ccc(Cl)s2)C(=O)NC1=S	8%	3%	-14%	12%	7.9µM*	-17%
NC(=S)N/N=C/c1ccc(-c2ccc([N+](=O)[O-])cc2)o1	-18%	-1%	-12%	nt	28µM*	-24%
Cn1c(SCC(=O)NCC2CCCO2)nc2scc(-c3ccccc3)c2c1=O (configuration not stated)	nt	0%	-17%	nt	-3%	-4%
SMILES	LmPK inh	SARS PLpro yeast	RE007 growth inh	NS1 function inh	Sm TGR inh	TbPYK inhibitor
COc1ccccc1/C=C/C(=O)OCC(=O)NCc1ccco1	-4%	14%	-8%	-5%	1%	1%
CCCN(CC(=O)Nc1ccccc1C)C(=O)COc1c(C)cccc1C	nt	9%	-2%	nt	-6%	-2%
Cc1ccc2[nH]c(=O)c(CN(CCCN3CCOCC3)C(=O)NC3CCCCC3)cc2c1	0%	3%	-11%	-1%	100µM*	9%
COc1ccc(CNC(=O)c2cc3ccccc3oc2=O)cc1	-5%	2%	6%	-4%	12%	8%
Cc1ccc2c(c1)CCCN2C(=O)c1ccoc1C	-2%	-1%	22%	-7%	50µM*	-3%
COc1ccc2c(C)c(CCC(=O)NCCc3ccccc3OC)c(=O)oc2c1	nt	nt	nt	nt	1%	2%
CSC1=NSC2=NC(=O)/C(=C\c3coc4ccccc4c3=O)C(=N)N12	5%	-100%	28µM*	-10%	-23%	-8%
COc1ccc(-c2nc3cc(C)ccn3c2NC(=O)c2cccc(F)c2)cc1	nt	nt	nt	nt	0%	1%
O=C(O)c1ccccc1N/C=C\[N+](=O)[O-]	-1%	-2%	-25%	nt	28µM*	-19%
CC(C)NC(=O)NC1C2CC3CC(C2)CC1C3 (configuration not stated)	2%	-18%	-19%	-53%	89µM*	-5%
Clc1ccc(-c2nnc(-c3ccco3)nc2N2CCCCC2)cc1	-2%	-60%	8%	-10%	2.8µM*	?
Cc1ccc(/C=C/C(=O)c2ccccc2O)cc1	-24%	2%	-11%	-9%	-13%	-6%
Cc1ccc(Nc2nnc(-c3ccc(C)c(S(=O)(=O)N4CCOCC4)c3)c3ccccc23)c(C)c1	nt	nt	nt	nt	2%	-8%
CC(=O)Nc1nc(NC(C)=O)c2[nH]c(CO)nc2n1	nt	nt	nt	-1%	nt	nt
Cc1ccc(S(=O)(=O)Nc2ccc3c4c(cccc24)CC3)c(C)c1	nt	nt	-7%	nt	nt	0%
Cn1ncc(Oc2ccc([N+](=O)[O-])cc2)c(Cl)c1=O	-3%	3%	3%	4%	2%	2%
CCC(C)COC(c1ccccc1)(c1ccccc1)C(Oc1nc(C)cc(C)n1)C(=O)O (configuration not stated)	1%	-2%	5%	?	-22%	3%
O=C(Nc1ccc(/C=C/c2ccc(NC(=O)c3cc(S(=O)(=O)O)c4cccnc4c3O)cc2S(=O)(=O)O)c(S(=O)(=O)O)c1)c1cc(S(=O)(=O)O)c2cccnc2c1O	nt	nt	nt	nt	nt	10%
CCn1nccc1C(=O)Nc1ccc(Cl)cn1	28µM*	7%	-6%	6%	-2%	-13%
